# Hits are enriched below; roughly 5.7% of the tested compounds scored in any of these assays.
# HT1080NT lethal: kills 2HG-producing HT-1080-NT fibrosarcoma cells | HT-1080-NT fibrosarcoma viability, CellTiter-Glo ATP luminescence, 48 h | 1.6% of 360,000 active | AID 686970 | Potency, µM (series often up to 46.1 µM), most hits filed as cytotoxic;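 also: NT is the 2HG producing partner of a matched IDH1 knockdown line; nearly all actives have a fitted effect of over 55% in size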
#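 Viability of the 2HG-overproducing fibrosarcoma line after 48 hours of compound exposure at 37 degrees C was determined by luminescence with CellTiter-Glo, and concentration-effect curves were then fitted and categorized.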
# KB-V1 cytotox: kills drug-selected multidrug resistant KB-V1 cells. KB-V1 MDR cells viability, CellTiter-Glo, 72 h. Potency, µM (highest dose often 46.1 µM), most hits filed as cytotoxic. 3.4% of 400,000 active; also: nearly all actives have a fitted effect of over 60% in size
#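 Cytotoxicity via CellTiter-Glo luminescence after 72 h compound exposure at 37 degrees C. Cells: drug-selected KB-V1 line, DMEM phenol-red free plus 10% FBS. Compounds tested at multiple concentrations; normalized data fitted to concentration-effect curves.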
# KB-3-1 tox: kills parental KB-3-1 adenocarcinoma cells; KB-3-1 viability, CellTiter-Glo ATP luminescence, 72 h; Potency, µM (doses to about 46.1 µM), most hits filed as cytotoxic; 1.4% of 400,000 active; also: nearly all actives have a fitted effect of over 60% in size
#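 Screening of KB-3-1 cells (DMEM, 10% FBS, phenol-red free) ran from lowest to highest compound concentration; after 72 h at 37 °C viability was read luminescently and curves fitted.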
# HT1080 IDH1KD tx: HT-1080 IDH1 knockdown cell toxicity (counter line). HT-1080 IDH1 knockdown viability, ATP luminescence, 48 h. Potency, µM (top dose mostly 46.1 µM), most hits filed as cytotoxic. 2% of 360,000 active. AID 686971
#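 Knockdown cells (IDH1KD HT-1080) received compounds 2 h after plating at 750 cells/well and were kept 48 h at 37 °C in 5% FBS RPMI. A CellTiter-Glo luminescence read gave % activity for curve fitting.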
# A number is an active result; i = inactive; ? = inconclusive; nt = no result given; ! = a repeat was not active. Calls follow the shape of the dose curve; as a rule, active = well fitted curve in the direction sought with a large enough effect; inconclusive = small, poorly fitted or top-dose-only effect, or another doubt; inactive = no such curve, though single readings can be large; an effect the other way counts as inactive or inconclusive.
SMILES,HT1080NT lethal,KB-V1 cytotox,KB-3-1 tox,HT1080 IDH1KD tx
CC(=O)Nc1cccc(-c2ccnc3c2CC(C)(C(=O)NCc2cccs2)O3)c1 (configuration not stated),?,i,3.3µM,1.6µM
CC(C)(C)OC(=O)C(Oc1ccccc1[N+](=O)[O-])C(=O)OC(C)(C)C,i,i,i,i
COc1cc(Br)c(CC2c3cc(OC)c(OC)cc3CCN2C)cc1OC (configuration not stated),i,21µM,i,i
Cc1ccc(Cl)cc1NC(=O)C[n+]1ccc(Cc2ccc([N+](=O)[O-])cc2)cc1,?,?,10.3µM,i
COCCNc1nc(NCc2cccc(OC)c2)c2sccc2n1,i,?,i,i
CCOc1cccc(CNc2ccc(O)cc2)c1OCc1ccc(Cl)cc1Cl,?,i,i,21µM
C=CCSc1nc2ccccc2n1C(=O)/C=C/c1cc(OC)c(OC)c(OC)c1,5.01µM,?,i,2.24µM
COc1ccc(S(=O)(=O)N2CCOCC2)cc1NC(=O)Cc1sc(C)nc1-c1ccc(F)cc1,i,12µM,?,i
Cn1c(SCC(=O)N/N=C/C=C/c2ccccc2[N+](=O)[O-])nc2ccccc21,i,i,i,i
COc1ccccc1CNC(=O)c1ccc(-c2nc(CS(=O)(=O)c3ccc(C)cc3)c(C)o2)cc1,nt,i,i,nt
CC(NC(=O)CN(C)Cc1nc2ccccc2c(=O)[nH]1)c1ccccc1 (configuration not stated),i,i,i,i
Cn1c(=O)n(CCc2ccccc2)c(=O)c2c1nc1n2CCCN1CCc1ccccc1,23µM,23µM,i,29µM
CCOC(=O)C1CCN(C(c2ccccc2)c2c(O)cc(C)n(Cc3ccco3)c2=O)CC1 (configuration not stated),nt,i,i,nt
Cc1ccccc1NC(=O)c1nc(SCc2ccccc2F)ncc1Cl,nt,i,?,nt
Cc1ccc(C)c(NC(=S)NNC(=O)c2sccc2C)c1,8.91µM,?,i,?
C=C1CC(Cn2cc(Br)c(=O)[nH]c2=O)(c2ccc(-c3ccccc3)cc2)OC1=O (configuration not stated),2.3µM,i,?,1.6µM
Cc1ccc2nc(SCC(=O)N3CCCC3)nc(=O)n2c1,i,?,i,i
CCc1cc(=O)oc2cc(C)c(CN3CCCCC3)c(O)c12,i,16µM,i,i
COc1ccc(CN(C2CCCCC2C)S(=O)(=O)c2ccc(S(=O)(=O)N(C)C)cc2)cc1OC (configuration not stated),i,6.5µM,i,i
COc1ccc(C(C)(C)C)cc1NC(=O)c1cc(S(=O)(=O)N(C)C)ccc1N1CCCC1,i,23.1µM,i,i
Cc1cc(C)c2oc(C(=O)Nc3nc4ccc(Cl)cc4s3)cc(=O)c2c1,nt,?,i,nt
Cc1cc(C)c(NC(=O)C2CCCN(C(=O)c3cnn(-c4ccccc4)c3-n3cccc3)C2)c(C)c1 (configuration not stated),nt,i,?,nt
CSCCC(NS(=O)(=O)c1ccc(Cl)cc1)C(=O)OCC(=O)c1c(C)[nH]c2ccccc12 (configuration not stated),i,15µM,?,i
COc1ccc(-c2oc3cc(O)c(OC)c(O)c3c(=O)c2OC)cc1,?,?,?,21µM
O=C(Nc1ccn(CCCN2CCN(c3ccccc3)CC2)c(=O)n1)OCc1ccccc1,i,?,?,i
SMILES,HT1080NT lethal,KB-V1 cytotox,KB-3-1 tox,HT1080 IDH1KD tx
COc1ccc(CC(=O)N2CCc3cc(OC)c(OC)cc3C2COc2ccc3c(C)cc(=O)oc3c2)cc1OC (configuration not stated),nt,i,i,nt
Cc1ccccc1OCc1nc(-c2ccc(NC(=O)c3ccc4c(c3)OCO4)cc2)no1,20.6µM,?,i,20.6µM
Cc1[nH]c2ccccc2c1C(C#N)(C#N)C1C(=O)c2ccccc2C1=O,18.4µM,i,i,25.9µM
CNC(=S)NNC(=O)CCn1nc(C)c(Br)c1C,11.2µM,i,i,15.8µM
Nc1ccc(C(=O)n2c3ccccc3c3ccccc32)cc1,?,1.8µM,2.3µM,0.92µM
Cc1ccc(Cn2c(=O)n(Cc3ccccc3Cl)c(=O)c3cccnc32)cc1,nt,i,i,nt
O=C(NC(=S)NCc1cccnc1)c1ccccc1[N+](=O)[O-],i,23.1µM,i,i
COc1ccc(C2CN=NC23CCc2ccccc2C3=O)cc1 (configuration not stated),?,?,?,16µM
Cc1cccc(N2CCN(C(=O)CCc3c(C)nc4ncnn4c3C)CC2)c1C,nt,i,i,nt
Cc1ccccc1-n1nnnc1SC(C)C(=O)NC1CCCc2ccccc21 (configuration not stated),i,3.7µM,i,i
Cc1oc(-c2ccccc2Cl)nc1CSc1nncn2c1cc1occc12,nt,i,i,nt
O=C(N/N=C/c1cccc2ccccc12)c1n[nH]c2c1CCCC2,1.5µM,2.6µM,4.1µM,1.5µM
O=C(NCCc1ccccc1Cl)c1ccc2c(c1)nc1n2CCCCC1,nt,?,i,nt
O=C(Nc1c(F)c(F)c(F)c(F)c1F)NC1CCCCC1,i,16.4µM,i,i
Cc1c(Cl)c([N+](=O)[O-])nn1CCCC(=O)Nc1ccc(Cl)cc1Cl,i,?,i,i
COC(=O)c1[nH]c2c(c1C)C(=O)CC(c1ccc(OC)c(OC)c1)C2 (configuration not stated),i,i,i,i
CC1=CC(C)(C)N2C(=O)C3(SCC(=O)N3c3ccc(F)cc3)c3cc(C)cc1c32 (configuration not stated),i,16.4µM,?,i
CCN(CC)c1ccc(NC(=O)c2sc3ccccc3c2Cl)cc1,nt,i,i,nt
COC(=O)C1(C(=O)OC)C[C@H](c2cccs2)N(Cc2ccccc2OC)[C@@H]1c1ccc(F)cc1,i,?,?,i
COc1cccc(/C=N/Nc2ccc([N+](=O)[O-])cn2)c1O,0.651µM,i,5.17µM,1.16µM
CC(C)C[C@H]1CN(CCCC[C@H]2CNC(=O)C(=O)N2CCC2CCCCC2)C(=O)C(=O)N1CCC1CCCCC1,i,i,?,23µM
Cc1cc(N/N=C/c2ccc(N(C)C)cc2)nc(NCc2ccccc2)n1,i,i,i,i
Cc1cc(C[n+]2cc(Cl)ccc2N)c2ncccc2c1,i,i,?,i
Cc1cc(C)n(-c2nc(SCCN(C)C)c3c4c(sc3n2)COC(C)(C)C4)n1,17.8µM,?,i,?
CCCCNC(=O)c1ccc(-c2nc(CS(=O)(=O)c3ccc(C)cc3)c(C)o2)cc1,nt,i,i,nt
SMILES,HT1080NT lethal,KB-V1 cytotox,KB-3-1 tox,HT1080 IDH1KD tx
CCN(CC)CCn1c(=N)n(CCO)c2ccccc21,i,i,i,i
NC(N)=Nc1nc(-c2ccccc2)c2cc(F)ccc2n1,21µM,i,23µM,21µM
CCOC(=O)c1c(C)c(-c2ccccc2)n(CC(=O)NCc2ccccc2)c1C,nt,i,i,nt
CCc1nnc(NC(=O)CSc2nnc(-c3ccccc3O)n2-c2ccc(C)cc2C)s1,4.6µM,18µM,?,?
CC(C)(C)c1nnc(NC(=O)CCS(=O)(=O)c2ccccc2)s1,i,i,i,?
COc1cc2c(OC(C)=O)c3c(c(-c4ccc5c(c4)OCO5)c2cc1OC)C(=O)OC3,2.9µM,?,3.3µM!,2.1µM
COc1ccc(CNC(=O)Cn2ncn3nc(-c4cccs4)cc3c2=O)cc1,nt,?,i,nt
CCc1nnc(NC(=O)c2ccc(S(C)(=O)=O)cc2)s1,i,i,i,i
COc1ccc2c(c1)c(C)cc[n+]2Cc1ccccc1,15µM,i,8.2µM,23µM
O=C(CSc1ccc(Br)cc1)NCC(c1cccs1)N1CCOCC1 (configuration not stated),i,?,16µM,i
CC(=O)c1c(CC(=O)O)[nH]n(-c2nc3ccccc3s2)c1=O,10µM,?,?,10µM

# Assay outcomes deposited in PubChem by National Center for Advancing Translational Sciences (NCATS).
